Data published in the supplement of paper PMC10849652.
About 7,900 targets were measured; listed, in parts, are those with a hit and a random draw of the rest. About 0.6% of all pairs of compound and target were hits.

What was measured:
Experiment in all cases: log2 fold change, soluble protein after heating vs DMSO (PISA); higher = thermal stabilisation; K562 cells, 10 uM, 30 min; active = over 0.2 and 3.5 SD of the protein, either way, in both replicates (recomputed)
[1] = compound: C1=CC=C(C=C1)[C@H](COC2=CC3=C(C=C2)NC(=O)N3)NC(=O)C4=CC=CN(C4=O)CC5=CC(=C(C=C5)F)F
Summary of the method: (§1)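 Soluble protein was quantified by TMTpro 16plex LC-MS/MS after channel sums were equalised. It was obtained as the supernatant after 21,000xg for 90 min from pooled aliquots of K562 cells (2×10^6 cells/mL, 10 μM compound, 30 min) heated for 3 min across 48°C-58°C and extracted in PBS with 0.5% NP-40 at 4°C. Thermal stability values are relative to control samples and come from duplicates. They are given as log2 fold changes.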

[2] = compound: CC1=C(SC2=C1C(=N[C@H](C3=NN=C(N32)C)CC(=O)N)C4=CC=C(C=C4)Cl)C
Summary of the method: as §1

[3] = compound: CC1=C2C(=CC=C1)N=C(N(C2=O)C3=CC=CC=C3C)CN4C=NC5=C(N=CN=C54)N
Summary of the method: as §1

[4] = compound: Cc1sc2c(c1C)C(c1ccc(Cl)cc1)=N[C@@H](CC(=O)OC(C)(C)C)c1nnc(C)n1-2
Summary of the method: as §1

[5] = compound: c1ccc([C@@H]2C[C@H]2NC2CCNCC2)cc1
Summary of the method: as §1

Measured: log2 fold change

TRAPPC2L (UniProt Q9UL33)
Sequence of UniProt Q9UL33 (Q9UL33 whole entry, looked up): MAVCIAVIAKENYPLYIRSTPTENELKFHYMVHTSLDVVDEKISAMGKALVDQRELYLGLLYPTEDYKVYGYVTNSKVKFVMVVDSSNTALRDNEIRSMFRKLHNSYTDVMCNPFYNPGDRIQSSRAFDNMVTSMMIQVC
inactive: [1] -0.014 | [2] -0.044 | [3] -0.058 | [4] -0.063 | [5] 0.038

WDR43 (UniProt Q15061)
Sequence of UniProt Q15061 (Q15061 whole entry, looked up): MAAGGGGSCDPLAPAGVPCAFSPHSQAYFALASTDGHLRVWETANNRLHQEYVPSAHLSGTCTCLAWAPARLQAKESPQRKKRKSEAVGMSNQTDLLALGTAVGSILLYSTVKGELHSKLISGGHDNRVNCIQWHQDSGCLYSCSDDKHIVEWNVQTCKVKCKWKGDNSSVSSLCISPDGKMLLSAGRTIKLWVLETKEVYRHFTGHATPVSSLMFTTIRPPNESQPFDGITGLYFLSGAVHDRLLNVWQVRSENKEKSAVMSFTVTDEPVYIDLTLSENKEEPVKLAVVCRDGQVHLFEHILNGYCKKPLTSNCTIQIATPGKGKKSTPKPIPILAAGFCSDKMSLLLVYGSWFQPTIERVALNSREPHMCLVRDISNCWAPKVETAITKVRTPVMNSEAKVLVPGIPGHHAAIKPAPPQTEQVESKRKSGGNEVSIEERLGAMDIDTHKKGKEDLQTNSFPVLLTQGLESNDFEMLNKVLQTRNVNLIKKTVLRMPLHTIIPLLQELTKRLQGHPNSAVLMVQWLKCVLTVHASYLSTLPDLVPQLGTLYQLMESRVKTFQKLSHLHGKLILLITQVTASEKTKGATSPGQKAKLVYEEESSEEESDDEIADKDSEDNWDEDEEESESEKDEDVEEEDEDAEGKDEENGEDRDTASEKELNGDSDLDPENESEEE
inactive: [1] 0.026 | [2] 0.027 | [3] 0.009 | [4] -0.009 | [5] 0.001

UQCR10 (UniProt Q9UDW1)
Sequence of UniProt Q9UDW1 (Q9UDW1 whole entry, looked up): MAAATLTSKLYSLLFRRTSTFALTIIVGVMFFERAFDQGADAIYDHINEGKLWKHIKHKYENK
inactive: [1] -0.032 | [2] 0.036 | [3] 0.142 | [4] -0.131 | [5] -0.009

VKORC1 (UniProt Q9BQB6)
Sequence of UniProt Q9BQB6 (Q9BQB6 whole entry, looked up): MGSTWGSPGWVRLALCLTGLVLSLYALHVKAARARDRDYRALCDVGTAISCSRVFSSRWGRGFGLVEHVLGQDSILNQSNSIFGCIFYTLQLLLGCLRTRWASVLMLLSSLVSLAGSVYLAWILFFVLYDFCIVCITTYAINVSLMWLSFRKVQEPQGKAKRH
inactive: [1] -0.058 | [2] 0.132 | [3] 0.083 | [4] -0.183 | [5] -0.012

WDR18 (UniProt Q9BV38)
inactive: [1] 0 | [2] 0.011 | [3] -0.019 | [4] -0.037 | [5] 0.019

TMEM106B (UniProt Q9NUM4)
inactive: [1] 0.039 | [2] -0.022 | [3] -0.008 | [4] -0.097 | [5] 0.034

TYW1 (UniProt Q9NV66)
inactive: [1] 0.017 | [2] -0.022 | [3] 0.039 | [4] -0.005 | [5] -0.091

TXNL4B (UniProt Q9NX01)
inactive: [1] 0.1 | [2] 0.068 | [4] -0.102 | [5] -0.12
active: [3] -0.537

TXNL1 (UniProt O43396)
inactive: [1] 0.005 | [2] 0.051 | [3] 0.056 | [4] -0.01 | [5] 0.015

UBE2J1 (UniProt Q9Y385)
Sequence of UniProt Q9Y385 (Q9Y385 whole entry, looked up): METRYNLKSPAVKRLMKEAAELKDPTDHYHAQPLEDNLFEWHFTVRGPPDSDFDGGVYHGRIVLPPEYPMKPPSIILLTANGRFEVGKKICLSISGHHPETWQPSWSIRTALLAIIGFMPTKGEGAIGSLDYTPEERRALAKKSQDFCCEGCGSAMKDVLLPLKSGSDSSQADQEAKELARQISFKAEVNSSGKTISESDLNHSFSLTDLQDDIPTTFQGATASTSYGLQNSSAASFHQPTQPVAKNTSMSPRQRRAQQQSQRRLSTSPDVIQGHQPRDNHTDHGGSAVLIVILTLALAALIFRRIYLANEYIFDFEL
inactive: [1] -0.061 | [2] -0.011 | [3] 0.05 | [4] -0.039 | [5] -0.068

XPO1 (UniProt O14980)
Sequence of UniProt O14980 (O14980 whole entry, looked up): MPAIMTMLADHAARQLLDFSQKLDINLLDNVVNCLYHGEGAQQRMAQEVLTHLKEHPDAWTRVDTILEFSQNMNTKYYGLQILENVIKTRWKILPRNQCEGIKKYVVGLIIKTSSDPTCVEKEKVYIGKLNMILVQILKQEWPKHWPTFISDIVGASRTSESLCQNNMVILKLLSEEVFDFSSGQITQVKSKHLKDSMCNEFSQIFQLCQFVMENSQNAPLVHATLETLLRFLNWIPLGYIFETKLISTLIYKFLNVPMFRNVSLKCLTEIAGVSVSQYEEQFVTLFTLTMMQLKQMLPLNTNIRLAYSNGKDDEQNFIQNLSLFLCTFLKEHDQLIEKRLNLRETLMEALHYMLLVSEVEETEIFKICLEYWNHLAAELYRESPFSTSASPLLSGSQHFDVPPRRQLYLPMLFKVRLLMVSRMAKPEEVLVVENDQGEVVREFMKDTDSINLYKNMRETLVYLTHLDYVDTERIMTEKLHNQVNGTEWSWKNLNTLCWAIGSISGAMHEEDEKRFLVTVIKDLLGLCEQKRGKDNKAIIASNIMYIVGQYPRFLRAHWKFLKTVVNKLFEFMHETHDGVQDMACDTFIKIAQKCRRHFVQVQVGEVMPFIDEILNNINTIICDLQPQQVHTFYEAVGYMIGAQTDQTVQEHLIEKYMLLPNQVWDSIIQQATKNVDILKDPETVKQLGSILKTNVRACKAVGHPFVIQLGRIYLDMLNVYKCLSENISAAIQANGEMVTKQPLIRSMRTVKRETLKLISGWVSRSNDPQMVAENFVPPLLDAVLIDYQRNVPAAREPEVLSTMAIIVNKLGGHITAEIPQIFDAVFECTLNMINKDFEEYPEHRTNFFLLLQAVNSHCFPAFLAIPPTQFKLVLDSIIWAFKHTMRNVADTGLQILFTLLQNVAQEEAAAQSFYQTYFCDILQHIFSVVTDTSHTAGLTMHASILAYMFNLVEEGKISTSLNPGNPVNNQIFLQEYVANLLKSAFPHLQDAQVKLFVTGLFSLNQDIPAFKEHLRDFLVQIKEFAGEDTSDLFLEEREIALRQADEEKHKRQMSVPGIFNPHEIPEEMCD
inactive: [1] -0.064 | [2] 0.053 | [3] 0.044 | [4] -0.011 | [5] -0.013

TNPO3 (UniProt Q9Y5L0)
Sequence of UniProt Q9Y5L0 (Q9Y5L0 whole entry, looked up): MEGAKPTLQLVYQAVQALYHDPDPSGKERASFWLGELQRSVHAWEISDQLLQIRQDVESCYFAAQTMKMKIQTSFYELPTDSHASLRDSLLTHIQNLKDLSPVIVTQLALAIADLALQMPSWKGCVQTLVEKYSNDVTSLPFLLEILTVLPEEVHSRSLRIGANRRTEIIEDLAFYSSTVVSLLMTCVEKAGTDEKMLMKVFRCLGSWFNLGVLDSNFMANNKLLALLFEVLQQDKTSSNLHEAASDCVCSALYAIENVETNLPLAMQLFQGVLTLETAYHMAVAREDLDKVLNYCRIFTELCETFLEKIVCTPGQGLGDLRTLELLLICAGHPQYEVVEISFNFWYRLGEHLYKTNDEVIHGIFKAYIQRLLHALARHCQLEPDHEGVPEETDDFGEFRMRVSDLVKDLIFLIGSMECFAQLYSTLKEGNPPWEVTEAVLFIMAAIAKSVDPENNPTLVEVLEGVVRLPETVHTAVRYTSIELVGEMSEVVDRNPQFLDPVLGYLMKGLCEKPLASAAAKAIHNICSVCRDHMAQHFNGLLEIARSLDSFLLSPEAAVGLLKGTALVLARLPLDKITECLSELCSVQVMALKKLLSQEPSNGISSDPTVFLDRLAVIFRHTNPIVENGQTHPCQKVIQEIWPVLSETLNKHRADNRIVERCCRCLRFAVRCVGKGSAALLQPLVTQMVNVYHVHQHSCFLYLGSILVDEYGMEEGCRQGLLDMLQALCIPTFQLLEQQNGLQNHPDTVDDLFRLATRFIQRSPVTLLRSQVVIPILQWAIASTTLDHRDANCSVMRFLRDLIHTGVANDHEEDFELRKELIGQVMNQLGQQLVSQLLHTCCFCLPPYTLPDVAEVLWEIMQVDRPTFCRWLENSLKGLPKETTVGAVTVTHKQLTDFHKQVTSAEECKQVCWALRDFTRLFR
inactive: [1] -0.035 | [2] 0.063 | [3] 0.014 | [4] -0.022 | [5] -0.007

VAMP7 (UniProt P51809)
Sequence of UniProt P51809 (P51809 whole entry, looked up): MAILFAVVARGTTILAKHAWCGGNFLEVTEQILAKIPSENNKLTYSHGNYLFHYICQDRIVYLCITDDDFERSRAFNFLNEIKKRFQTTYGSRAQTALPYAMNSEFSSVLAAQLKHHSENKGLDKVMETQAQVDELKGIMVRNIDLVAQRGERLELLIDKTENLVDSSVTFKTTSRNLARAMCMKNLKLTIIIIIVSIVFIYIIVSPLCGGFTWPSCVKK
inactive: [1] 0.007 | [2] 0.044 | [3] 0.077 | [4] -0.047 | [5] 0.015

TMEM214 (UniProt Q6NUQ4)
Sequence of UniProt Q6NUQ4 (Q6NUQ4 whole entry, looked up): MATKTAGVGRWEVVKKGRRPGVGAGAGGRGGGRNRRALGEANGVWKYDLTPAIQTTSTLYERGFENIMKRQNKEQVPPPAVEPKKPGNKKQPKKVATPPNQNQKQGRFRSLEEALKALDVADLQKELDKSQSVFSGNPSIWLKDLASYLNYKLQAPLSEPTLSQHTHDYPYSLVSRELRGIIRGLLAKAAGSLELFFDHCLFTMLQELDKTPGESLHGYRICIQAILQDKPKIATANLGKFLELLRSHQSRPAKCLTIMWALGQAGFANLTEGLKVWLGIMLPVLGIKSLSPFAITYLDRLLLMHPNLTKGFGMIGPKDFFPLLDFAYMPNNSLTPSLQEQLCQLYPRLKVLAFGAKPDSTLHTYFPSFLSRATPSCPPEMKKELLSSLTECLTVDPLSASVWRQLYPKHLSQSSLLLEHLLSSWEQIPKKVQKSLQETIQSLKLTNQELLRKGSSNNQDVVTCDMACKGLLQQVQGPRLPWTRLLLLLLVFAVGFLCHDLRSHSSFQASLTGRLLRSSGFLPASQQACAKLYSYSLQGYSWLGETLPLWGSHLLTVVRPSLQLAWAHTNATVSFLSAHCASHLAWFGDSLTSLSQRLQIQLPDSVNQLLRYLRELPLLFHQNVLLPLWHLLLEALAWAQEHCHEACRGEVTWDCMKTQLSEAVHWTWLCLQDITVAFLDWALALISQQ
inactive: [1] 0.023 | [2] 0.044 | [3] 0.005 | [4] -0.002 | [5] -0.024

WDHD1 (UniProt O75717)
inactive: [1] -0.014 | [2] 0.085 | [3] 0.121 | [4] 0.002 | [5] 0.015

UBE2Q1 (UniProt Q7Z7E8)
inactive: [1] -0.041 | [2] 0.061 | [3] 0.053 | [4] -0.001 | [5] 0.062

UFL1 (UniProt O94874)
inactive: [1] -0.072 | [2] 0.012 | [3] 0.039 | [4] 0.001 | [5] -0.066

TOP2A isoform 4 (UniProt P11388)
inactive: [1] 0.157 | [2] -0.322 | [3] -0.703 | [4] 0.252 | [5] 0.002

WDR75 (UniProt Q8IWA0)
inactive: [1] -0.031 | [2] -0.24 | [3] 0.002 | [4] 0.304 | [5] -0.089

XRCC5 (UniProt P13010)
Sequence of UniProt P13010 (P13010 whole entry, looked up): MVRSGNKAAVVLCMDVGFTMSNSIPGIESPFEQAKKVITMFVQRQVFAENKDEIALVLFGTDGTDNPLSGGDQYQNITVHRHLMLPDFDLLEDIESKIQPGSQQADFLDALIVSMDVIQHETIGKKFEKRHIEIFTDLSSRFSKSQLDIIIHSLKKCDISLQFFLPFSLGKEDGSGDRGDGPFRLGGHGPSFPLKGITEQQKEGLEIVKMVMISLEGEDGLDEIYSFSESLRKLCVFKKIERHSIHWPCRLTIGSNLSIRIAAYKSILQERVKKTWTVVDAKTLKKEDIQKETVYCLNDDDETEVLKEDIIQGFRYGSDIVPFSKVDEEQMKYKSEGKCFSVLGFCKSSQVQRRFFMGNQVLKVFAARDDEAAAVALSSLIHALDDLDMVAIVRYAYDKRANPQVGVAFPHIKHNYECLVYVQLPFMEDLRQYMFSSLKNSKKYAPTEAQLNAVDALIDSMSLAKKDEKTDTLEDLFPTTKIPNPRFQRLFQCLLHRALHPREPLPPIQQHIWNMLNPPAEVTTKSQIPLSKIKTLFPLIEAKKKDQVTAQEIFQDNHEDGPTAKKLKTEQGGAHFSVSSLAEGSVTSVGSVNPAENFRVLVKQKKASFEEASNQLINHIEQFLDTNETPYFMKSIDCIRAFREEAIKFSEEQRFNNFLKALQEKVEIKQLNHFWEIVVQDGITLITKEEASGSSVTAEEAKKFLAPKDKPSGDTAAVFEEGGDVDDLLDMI
inactive: [1] -0.136 | [2] -0.019 | [3] 0.095 | [4] 0 | [5] -0.003

UBC (UniProt P0CG48)
inactive: [1] 0.023 | [2] 0.087 | [3] 0.058 | [4] -0.019 | [5] -0.061

WASHC2C, A0A096LPC5
inactive: [1] 0.015 | [2] 0.012 | [3] 0.008 | [4] 0.027 | [5] 0.001

VPS39 (UniProt Q96JC1)
inactive: [1] -0.087 | [2] 0.018 | [3] 0.071 | [4] -0.009 | [5] -0.052

UGGT1 (UniProt Q9NYU2)
inactive: [1] 0.032 | [2] 0.027 | [3] -0.003 | [4] -0.007 | [5] -0.021
